Experimental data from PubChem BioAssay.
Activity calls are given as the source filed them. Unless noted, the rule behind the calls is not given here.

Assays:
[1] = system: Wnt5a (protein binding on small-molecule microarray); experiment: Wnt5a binders on small-molecule microarray, primary screen, biophysical, 635/667 nm fluorescence (AID 1142); conditions: 635 nm fluorescence, higher = more signal;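 note: fluorescence read at 667 nm with signal to noise per printed feature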
[2] = cell viability in Huh7 cells, primary screen, cytotoxicity control for HCV replication inhibitor project, CellTiter-Glo luminescence, basal, 48 h (AID 1143); conditions: Huh7 HCV replicon, higher = more signal, called active from +8 up or from −8 down;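 note: Huh7 hepatoma cells carrying a hepatitis C replication reporter with no stimulus; test concentration not given here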
[3] = P. aeruginosa biofilm formation inhibitors, primary screen, PAO1 strain, BacTiter-Glo luminescence, LB-PBS (AID 1144); conditions: 12 h, higher = more signal
[4] = CREB reporter modulators without forskolin, primary screen, cell-based, PC12, CRE-LacZ reporter, unstimulated (AID 1145); conditions: no forskolin, luminescence, 4.5 h, higher = more signal, called active from +8 up or from −8 down
[5] = CREB reporter modulators under forskolin, primary screen, cell-based, PC12, CRE-LacZ reporter, forskolin-stimulated (AID 1146); conditions: luminescence, 4.5 h, higher = more signal, called active from +8 up or from −8 down;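 note: PC12 cells with 6xCRE LacZ reporter stimulated by forskolin 10 µM; beta-galactosidase reporter signal reflecting CREB driven transcription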
[6] = molecular target: Streptavidin (Streptomyces avidinii) (UniProt P22629); experiment: streptavidin binders on small-molecule microarray, primary screen, artefact control for SMM compound annotation, biophysical, 635/667 nm fluorescence (AID 1147); conditions: streptavidin binding, higher = more signal;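 note: signal reflects streptavidin binding to arrayed compounds as a control protein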
Sequence of Streptavidin (Streptomyces avidinii) (P22629 whole entry, looked up): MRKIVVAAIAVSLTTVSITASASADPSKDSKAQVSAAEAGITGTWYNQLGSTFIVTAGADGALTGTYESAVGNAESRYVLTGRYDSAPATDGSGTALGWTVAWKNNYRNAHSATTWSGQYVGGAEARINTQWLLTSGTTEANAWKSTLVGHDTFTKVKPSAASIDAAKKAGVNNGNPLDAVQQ

[7] = small-molecule binders of probe aInhba, primary screen, biochemical, small-molecule microarray, 635/667 nm fluorescence (AID 1148); conditions: higher = more signal;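 note: score merges 667nm spot fluorescence with signal-to-noise for antibody binding to printed compounds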
Torsin-1A (Homo sapiens) [8] = molecular target: Torsin-1A (Homo sapiens) (UniProt O14656); experiment: torsin A binders from cell lysate, primary screen, small-molecule microarray, wild-type, 635/667 nm (AID 1149); conditions: COS7 hTOR1A-WT lysate, 635 nm fluorescence, higher = more signal
Sequence of Torsin-1A (Homo sapiens) (O14656 whole entry, looked up): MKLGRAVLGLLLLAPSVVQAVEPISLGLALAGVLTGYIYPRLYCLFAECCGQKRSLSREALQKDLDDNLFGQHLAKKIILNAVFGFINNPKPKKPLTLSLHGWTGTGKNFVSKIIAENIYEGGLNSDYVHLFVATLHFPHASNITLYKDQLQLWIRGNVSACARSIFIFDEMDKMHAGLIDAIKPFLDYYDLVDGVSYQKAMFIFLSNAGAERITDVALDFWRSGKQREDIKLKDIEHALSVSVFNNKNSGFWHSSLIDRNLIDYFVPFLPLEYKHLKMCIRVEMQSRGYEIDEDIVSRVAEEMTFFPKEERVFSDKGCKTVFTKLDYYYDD

Torsin-1A (Homo sapiens) [9] = molecular target: Torsin-1A (Homo sapiens) (UniProt O14656); experiment: small-molecule binders of mutant TOR1A in lysate, primary screen, cell lysate, small-molecule microarray, COS7 lysate, 635/667 nm fluorescence (AID 1150); conditions: COS7 hTOR1A mutant lysate, 635 nm fluorescence, higher = more signal;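 note: score pools 667 nm emission and signal to noise measuring lysate protein binding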
[10] = system: Sonic hedgehog protein (Shh); experiment: small-molecule binders of Shh protein, primary screen, biochemical, small-molecule microarray, 635/667 nm fluorescence (AID 1151); conditions: small-molecule microarray binding, 635 nm fluorescence; higher = more signal;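 note: Shh protein binding to compounds spotted on small-molecule microarray slides; score combines spot fluorescence intensity with signal-to-noise across triplicate slides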
[11] = E. coli DRC41 culture turbidity changes, primary screen, E. coli filamentation inducer project, strain DRC41, OD650, 48 h (AID 1152);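 note: E. coli MC1000 strain DRC41 lacking acrAB efflux pump and sulA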; conditions: E. coli DRC41 (acrAB sulA), higher = more signal, called active from +8 up or from −8 down
[12] = small-molecule binders of probe aLefty1, primary screen, biochemical, small-molecule microarray, 635/667 nm fluorescence (AID 1153); conditions: higher = more signal;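 note: score merges spot fluorescence with signal-to-noise ratio from the scanned slide images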
[13] = PSAC antagonists in infected red cells, primary screen, cell-based, P. falciparum Indochina, OD700, 1 h (AID 1154); conditions: P. falciparum Indochina infected RBC osmotic lysis, higher = more signal, called active from +8 up or from −8 down
[14] = PSAC antagonists in infected red cells, primary screen, cell-based, P. falciparum Indochina, OD700, 2 h (AID 1155);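 note: lysis reports solute entry through the parasite surface anion channel PSAC; channel blockers reduce lysis of infected cells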; conditions: P. falciparum Indochina infected erythrocytes, osmotic lysis OD700; higher = more signal, called active from +8 up or from −8 down
[15] = osmotic lysis modulators in infected erythrocytes, primary screen, PSAC antagonist project, cell-based, P. falciparum Indochina, OD700, 3 h (AID 1156); conditions: higher = more signal, called active from +8 up or from −8 down
[16] = PSAC antagonists in infected red cells, primary screen, cell-based, P. falciparum Indochina, OD700, 18 h (AID 1157); conditions: P. falciparum Indochina infected erythrocytes, osmotic lysis OD700, 18 h; higher = more signal, called active from +8 up or from −8 down
[17] = modulators of S6 phosphorylation in cells, primary screen, cell-based, A549, cytoblot, luminescence, serum-stimulated (AID 1158); conditions: A549 phospho-S6 cytoblot, 5 h, higher = more signal;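 note: serum-stimulated A549 lung adenocarcinoma cells; signal is phosphorylated S6 detected by cytoblot immunostaining with HRP secondary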
[18] = molecular target: NADPH oxidase 2 (Homo sapiens) (UniProt P04839); experiment: NOX2-dependent H2O2 signal modulators, primary screen, NOX inhibitor project, cell-based, HEK293-NOX2, PMA-stimulated, Amplex Red fluorescence (AID 1159); conditions: 45 min, higher = more signal, called active from +8 up or from −8 down; note: test concentration not given here
Sequence of NADPH oxidase 2 (Homo sapiens) (P04839 whole entry, looked up): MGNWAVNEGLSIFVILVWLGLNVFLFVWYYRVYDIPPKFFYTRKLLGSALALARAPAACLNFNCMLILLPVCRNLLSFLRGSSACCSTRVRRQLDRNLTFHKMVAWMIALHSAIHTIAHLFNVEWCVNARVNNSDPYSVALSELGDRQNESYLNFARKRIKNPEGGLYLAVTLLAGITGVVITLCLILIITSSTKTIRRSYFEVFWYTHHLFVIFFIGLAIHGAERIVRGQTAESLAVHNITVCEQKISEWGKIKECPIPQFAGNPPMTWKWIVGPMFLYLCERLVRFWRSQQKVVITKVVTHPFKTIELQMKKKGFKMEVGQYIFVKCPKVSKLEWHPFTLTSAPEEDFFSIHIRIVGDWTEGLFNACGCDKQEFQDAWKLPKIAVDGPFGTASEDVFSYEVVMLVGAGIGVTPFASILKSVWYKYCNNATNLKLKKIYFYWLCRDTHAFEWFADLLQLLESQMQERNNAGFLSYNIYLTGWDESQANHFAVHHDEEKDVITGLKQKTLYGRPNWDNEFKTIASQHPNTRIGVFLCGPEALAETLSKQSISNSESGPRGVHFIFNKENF

[19] = molecular target: NADPH oxidase 4 (Homo sapiens) (UniProt Q9NPH5); experiment: NOX4-dependent H2O2 signal modulators, primary screen, NOX inhibitor project, cell-based, HEK293-NOX4, tetracycline-induced, Amplex Red fluorescence (AID 1160); conditions: 45 min, higher = more signal, called active from +8 up or from −8 down
Sequence of NADPH oxidase 4 (Homo sapiens) (Q9NPH5 whole entry, looked up): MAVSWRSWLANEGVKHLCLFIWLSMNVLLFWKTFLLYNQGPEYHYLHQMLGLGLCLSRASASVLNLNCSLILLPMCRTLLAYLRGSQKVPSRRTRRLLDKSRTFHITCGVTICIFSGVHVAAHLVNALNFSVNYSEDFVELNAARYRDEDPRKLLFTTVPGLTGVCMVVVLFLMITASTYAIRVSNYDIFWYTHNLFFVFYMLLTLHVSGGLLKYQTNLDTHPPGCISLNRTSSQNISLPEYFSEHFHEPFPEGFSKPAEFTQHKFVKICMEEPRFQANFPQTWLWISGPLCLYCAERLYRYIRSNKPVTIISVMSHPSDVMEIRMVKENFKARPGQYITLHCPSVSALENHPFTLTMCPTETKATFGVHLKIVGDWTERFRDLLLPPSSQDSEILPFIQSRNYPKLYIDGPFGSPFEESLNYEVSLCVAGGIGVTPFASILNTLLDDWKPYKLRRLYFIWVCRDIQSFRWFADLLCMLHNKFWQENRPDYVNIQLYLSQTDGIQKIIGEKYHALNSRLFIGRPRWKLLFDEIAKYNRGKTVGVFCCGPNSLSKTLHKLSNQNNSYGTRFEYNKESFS

[20] = molecular target: NADPH oxidase 5 (Homo sapiens) (UniProt Q96PH1); experiment: NOX5-dependent H2O2 signal modulators, primary screen, NOX inhibitor project, cell-based, HEK293-NOX5, Amplex Red fluorescence (AID 1161); conditions: HEK293-NOX5, ionomycin, 45 min, higher = more signal
Sequence of NADPH oxidase 5 (Homo sapiens) (Q96PH1 whole entry, looked up): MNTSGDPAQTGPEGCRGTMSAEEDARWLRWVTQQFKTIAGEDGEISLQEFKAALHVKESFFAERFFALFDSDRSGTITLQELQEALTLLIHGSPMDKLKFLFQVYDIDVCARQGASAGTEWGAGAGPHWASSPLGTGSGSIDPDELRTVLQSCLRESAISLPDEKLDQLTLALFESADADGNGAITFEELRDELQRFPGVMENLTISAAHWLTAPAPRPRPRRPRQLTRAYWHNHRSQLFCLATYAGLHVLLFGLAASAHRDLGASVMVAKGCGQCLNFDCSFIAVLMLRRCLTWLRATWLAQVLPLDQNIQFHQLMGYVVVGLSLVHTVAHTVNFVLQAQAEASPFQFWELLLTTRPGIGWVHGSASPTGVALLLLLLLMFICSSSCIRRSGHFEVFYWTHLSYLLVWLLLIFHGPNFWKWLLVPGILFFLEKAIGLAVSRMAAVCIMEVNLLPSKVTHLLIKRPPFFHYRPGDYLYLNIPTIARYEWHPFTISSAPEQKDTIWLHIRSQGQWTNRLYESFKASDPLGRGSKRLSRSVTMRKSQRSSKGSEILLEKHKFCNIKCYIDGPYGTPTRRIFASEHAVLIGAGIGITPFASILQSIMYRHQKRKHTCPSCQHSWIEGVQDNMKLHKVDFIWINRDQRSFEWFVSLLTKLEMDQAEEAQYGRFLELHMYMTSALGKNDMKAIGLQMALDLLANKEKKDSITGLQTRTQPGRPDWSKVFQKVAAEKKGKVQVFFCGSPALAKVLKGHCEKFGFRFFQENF

SMILES | composite z-score [1] | z-score [2] | z-score [3] | z-score [4] | z-score [5] | composite z-score [6] | composite z-score [7] | composite z-score (Torsin-1A (Homo sapiens) [8]) | composite z-score (Torsin-1A (Homo sapiens) [9]) | composite z-score [10] | z-score [11] | composite z-score [12] | z-score [13] | z-score [14] | z-score [15] | z-score [16] | z-score [17] | z-score [18] | z-score [19] | z-score [20]
CC(C)[Si](OCC[C@H]1O[C@]2(C(=O)N(Cc3ccccc3)c3ccccc32)[C@@H](C)[C@@H]1[Si](C)(C)O)(C(C)C)C(C)C | 0.0427 | -0.555 (inactive) | 0.735 (inactive) | 0.223 (inactive) | -0.242 (inactive) | -0.0546 | -0.171 | 0.399 | -0.131 | 0.255 | 0.65 (inactive) | -0.193 | 0.914 (inactive) | 0.799 (inactive) | 0.226 (inactive) | 0.403 (inactive) | 0.158 | 0.999 (inactive) | -0.328 (inactive) | 0.523
O=C1c2ccccc2[C@](Cc2ccccc2I)(C(=O)NCc2ccccc2)[C@H](c2ccc(CO)cc2)N1Cc1ccccc1C(F)(F)F | -0.246 | -2.5 (inactive) | – | 0.0909 (inactive) | -0.487 (inactive) | -0.409 | -0.0313 | -0.635 | -0.162 | -0.197 | 1.73 (inactive) | -0.103 | 1.62 (inactive) | -0.664 (inactive) | -0.345 (inactive) | -1.24 (inactive) | 0.524 | 0.617 (inactive) | -0.738 (inactive) | 2.32
CC[C@H]1C2=C3C(CC[C@H]4C(OC)OC[C@](C)([C@@H]34)N(C(=O)OC(C)(C)C)C2)C(CO)C1CO (stereo partly drawn) | 0.647 | -1.06 (inactive) | 1.01 (inactive) | -0.182 (inactive) | 0.385 (inactive) | 3.17 | 0.34 | 0.295 | 1.87 | -0.623 | -0.36 (inactive) | 0.631 | -0.51 (inactive) | -0.909 (inactive) | -0.337 (inactive) | -2.25 (inactive) | 1.59 | -0.108 (inactive) | -0.269 (inactive) | -2.77
COC(=O)C[C@H]1O[C@]2(C(=O)N(Cc3ccccc3)c3ccc(I)cc32)[C@@H](C)[C@@H]1[Si](C)(C)c1ccc(OC)cc1 | -0.213 | -1.09 (inactive) | -0.135 (inactive) | -0.505 (inactive) | -0.522 (inactive) | 0.0595 | -0.106 | -0.181 | -0.0957 | -0.657 | -0.562 (inactive) | -0.235 | 1.09 (inactive) | 0.544 (inactive) | 0.558 (inactive) | 0.574 (inactive) | 1.01 | 1.89 (inactive) | -2.05 (inactive) | 0.00992
CCCN1C(=O)[C@@]2(CCS(=O)(=O)c3ccccc3)N=C(c3ccc(OCCCO)cc3)O[C@H]2c2ccccc21 | 0.286 | -4.26 (inactive) | -1.6 (inactive) | 0.997 (inactive) | -1.61 (inactive) | -0.0174 | 0.0528 | 0.069 | 0.655 | 1.58 | 0.33 (inactive) | 0.498 | 34.1 (active) | 32.4 (active) | 1.93 (inactive) | 3.19 (inactive) | 0.43 | -2.38 (inactive) | -0.683 (inactive) | -1.74
C#CCCCON=C1C[C@@H](O)[C@@H](O)[C@@H]2[C@@H]3C(=O)N(Cc4ccc5c(c4)OCO5)C(=O)[C@@H]3CC[C@H]12 | 0.322 | 0.0582 (inactive) | 0.448 (inactive) | -0.657 (inactive) | 0.653 (inactive) | 1.26 | -0.261 | 0.572 | 0.267 | 1.42 | 0.324 (inactive) | -0.161 | – | – | – | – | -0.852 | -0.275 (inactive) | 0.911 (inactive) | -0.124
CO[C@@H]1COC(=O)CC=C[C@H](C)COC(=O)[C@H](Cc2ccccc2)NC(=O)CC=C[C@H]1C | -0.108 | -0.87 (inactive) | – | -0.202 (inactive) | -1.63 (inactive) | -0.457 | -0.438 | 1.46 | 0.793 | 1.73 | 0.106 (inactive) | -0.358 | -0.0544 (inactive) | -0.866 (inactive) | -0.295 (inactive) | -1.49 (inactive) | 0.681 | -0.486 (inactive) | 0.845 (inactive) | 0.528
C=CC(=O)O[C@@H](Cc1ccccc1)[C@H]1C2C=CCCC=C2CN1Cc1cccc(Cl)c1 (stereo partly drawn) | -0.172 | -0.904 (inactive) | – | 1.03 (inactive) | -0.678 (inactive) | -0.575 | -0.082 | -0.471 | 0.393 | -0.0211 | 3.24 (inactive) | -0.378 | 1.35 (inactive) | 0.893 (inactive) | 0.781 (inactive) | 0.182 (inactive) | 0.711 | -0.192 (inactive) | 0.758 (inactive) | 0.467
